# From PubChem BioAssay (NCATS)
# A number with no mark means an inactive call. Inconclusive results are not listed. The source made the active and inactive calls. Unless noted, the call rests on the fitted dose curve; in most records, active means well fitted curve in the direction sought with a large enough effect; inconclusive means small, poorly fitted or top-dose-only effect, or another doubt; inactive means no such curve, though single readings can be large; an effect the other way counts as inactive or inconclusive.
# Tests used:
# [1] = NFAT Signaling Pathway (AID 444; active means well fitted curve in either direction with a large enough effect, not every such curve was filed as active;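 further: carbachol stimulus at about its EC50 of 1 µM final; on the % scale 0 is the no-effect control and ±100 the full control effect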); conditions: Jurkat NFAT-bla M1, carbachol, beta-lactamase ratio, 5 h; at 7.69 µM (top of the series) unless noted
# Summary of the method: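 Jurkat cells carrying an NFAT-driven β-lactamase reporter and co-transfected muscarinic M1 receptor were treated with compound plus carbachol (1 uM final, an EC50 level) for 5 h at 37 °C. CCF4 loading followed for 1 h at RT; 460/530 nm ratio gave %activity.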
# [2] = Stat Signaling Pathway (AID 446; active means well fitted curve in either direction with a large enough effect, not every such curve was filed as active;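 further: ME-180 cervical cancer cells given 40 pM IL-6 alongside compound; SIE-controlled beta-lactamase reporter measured as 460/530 nm FRET emission ratio; on the % scale 0 is the no-effect control and ±100 the full control effect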); conditions: ME-180 SIE beta-lactamase reporter, IL-6 stimulated, 5 h; at 7.69 µM (top of the series) unless noted
# Summary of the method: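 Overnight-plated ME-180 cells bearing a STAT Inducible Element beta-lactamase reporter; 5 h co-exposure to compound and 40 pM IL-6; values normalized to 300 pM IL-6 and 125 nM JAK inhibitor controls.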
# [3] = target: Glucocorticoid receptor (Homo sapiens) (UniProt P04150); experiment: GR-GFP Redistribution (AID 450;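 active means compounds whose dose series gives a full or clear partial fitted curve of increased nuclear translocation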; further: potency means the concentration at half of the fitted maximal effect); conditions: U2OS GR-GFP nuclear translocation, laser cytometry, 2 h
# Glucocorticoid receptor (Homo sapiens), sequence (P04150 whole entry, looked up, the tested form may be a part): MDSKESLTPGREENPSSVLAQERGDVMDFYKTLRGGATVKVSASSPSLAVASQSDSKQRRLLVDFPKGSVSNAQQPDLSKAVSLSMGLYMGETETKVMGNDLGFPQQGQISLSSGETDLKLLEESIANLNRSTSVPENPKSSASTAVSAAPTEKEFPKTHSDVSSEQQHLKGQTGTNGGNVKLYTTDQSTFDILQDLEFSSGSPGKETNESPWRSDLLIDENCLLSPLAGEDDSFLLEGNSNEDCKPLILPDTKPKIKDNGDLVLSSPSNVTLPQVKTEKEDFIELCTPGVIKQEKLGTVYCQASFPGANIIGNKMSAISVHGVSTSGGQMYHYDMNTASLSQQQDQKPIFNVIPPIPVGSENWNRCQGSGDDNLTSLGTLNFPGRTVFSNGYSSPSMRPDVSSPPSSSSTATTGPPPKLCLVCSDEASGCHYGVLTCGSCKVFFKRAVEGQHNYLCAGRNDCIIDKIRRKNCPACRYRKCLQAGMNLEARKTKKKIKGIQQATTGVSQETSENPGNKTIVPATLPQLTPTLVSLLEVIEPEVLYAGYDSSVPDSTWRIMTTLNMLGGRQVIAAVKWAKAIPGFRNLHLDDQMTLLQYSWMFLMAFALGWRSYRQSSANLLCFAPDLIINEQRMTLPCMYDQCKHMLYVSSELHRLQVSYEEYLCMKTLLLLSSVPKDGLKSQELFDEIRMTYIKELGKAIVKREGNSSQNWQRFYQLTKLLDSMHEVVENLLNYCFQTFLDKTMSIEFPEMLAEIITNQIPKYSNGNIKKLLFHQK
# [4] = target: Glucocorticoid receptor (Homo sapiens) (UniProt P04150); experiment: GR-EFC Redistribution (AID 451; calls by dose curve; further: potency means the concentration at half of the fitted maximal effect); conditions: CHO-K1 GR-EFC translocation, beta-gal luminescence, 2 h
# Summary of the method: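 CHO-K1 cells stably expressing nuclear-localized β-gal enzyme acceptor and GR fused C-terminally to the enzyme donor fragment; ligand-driven nuclear translocation restores β-gal by complementation. Compounds titrated up to 46 uM final, 2 h at 37 °C; luminescence read.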
# [5] = target: Mitogen-activated protein kinase 10 (Mus musculus) (UniProt Q61831); experiment: JNK3 AlphaScreen Assay (AID 530; active means well fitted curve in either direction with a large enough effect, not every such curve was filed as active;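 further: kinase came from lysate of stimulated human HepG2 cells; signal reports phosphorylation of biotinylated GST-cJun 1-79 at Ser73 with 10 µM ATP; on the % scale 0 is the no-effect control and ±100 the full control effect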)
# Summary of the method: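 Biotinylated GST-cJun(1-79) served as substrate for JNK3 in HepG2 lysates stimulated with IL-1beta and TNF-alpha. ATP was 10 uM final, pH 7.6. Ser73 phosphorylation was quantified by AlphaScreen (680 nm excitation).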
# [6] = target: Dual specificity protein kinase CLK4 (Homo sapiens) (UniProt Q9HAZ1); experiment: qHTS Assay for Inhibitors of CDC-like Kinase 4 (ADP-FP Assay) (AID 1795); further: nearly all actives have a fitted effect of over 60% in size; further: potency means the concentration at half of the fitted maximal effect
# Dual specificity protein kinase CLK4 (Homo sapiens), sequence (Q9HAZ1 whole entry, looked up): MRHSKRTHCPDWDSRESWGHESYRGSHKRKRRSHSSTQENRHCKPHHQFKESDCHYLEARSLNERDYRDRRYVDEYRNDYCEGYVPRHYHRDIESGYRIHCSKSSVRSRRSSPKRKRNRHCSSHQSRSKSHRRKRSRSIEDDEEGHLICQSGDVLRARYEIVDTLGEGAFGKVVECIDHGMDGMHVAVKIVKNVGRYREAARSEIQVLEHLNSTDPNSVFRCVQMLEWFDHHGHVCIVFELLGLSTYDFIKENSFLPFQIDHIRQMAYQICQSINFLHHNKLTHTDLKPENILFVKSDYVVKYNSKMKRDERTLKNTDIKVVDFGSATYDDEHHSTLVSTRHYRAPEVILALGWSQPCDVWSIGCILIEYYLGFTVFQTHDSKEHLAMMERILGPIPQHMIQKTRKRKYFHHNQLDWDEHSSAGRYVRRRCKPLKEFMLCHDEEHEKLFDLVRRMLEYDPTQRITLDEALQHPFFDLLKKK
# Summary of the method: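 Recombinant human Clk4 (6.25 nM) phosphorylated RS repeat peptide (100 uM) with 1 uM ATP in Tris pH 7.5/MgCl2/EGTA/DTT/Triton buffer for one hour. ADP was quantified by Transcreener competitive fluorescence polarization against an ADP calibration curve.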
# [7] = target: Ubiquitin carboxyl-terminal hydrolase 1 (Homo sapiens) (UniProt O94782); experiment: Inhibitors of USP1/UAF1: Pilot qHTS (AID 504865);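 further: rhodamine fluorescence freed from ubiquitin-rhodamine substrate followed over time; top concentration of the series differs between compounds; on the % scale 0 is the no-effect control and ±100 the full control effect; nearly all actives have a fitted effect of over 35% in size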
# Ubiquitin carboxyl-terminal hydrolase 1 (Homo sapiens), sequence (O94782 whole entry, looked up): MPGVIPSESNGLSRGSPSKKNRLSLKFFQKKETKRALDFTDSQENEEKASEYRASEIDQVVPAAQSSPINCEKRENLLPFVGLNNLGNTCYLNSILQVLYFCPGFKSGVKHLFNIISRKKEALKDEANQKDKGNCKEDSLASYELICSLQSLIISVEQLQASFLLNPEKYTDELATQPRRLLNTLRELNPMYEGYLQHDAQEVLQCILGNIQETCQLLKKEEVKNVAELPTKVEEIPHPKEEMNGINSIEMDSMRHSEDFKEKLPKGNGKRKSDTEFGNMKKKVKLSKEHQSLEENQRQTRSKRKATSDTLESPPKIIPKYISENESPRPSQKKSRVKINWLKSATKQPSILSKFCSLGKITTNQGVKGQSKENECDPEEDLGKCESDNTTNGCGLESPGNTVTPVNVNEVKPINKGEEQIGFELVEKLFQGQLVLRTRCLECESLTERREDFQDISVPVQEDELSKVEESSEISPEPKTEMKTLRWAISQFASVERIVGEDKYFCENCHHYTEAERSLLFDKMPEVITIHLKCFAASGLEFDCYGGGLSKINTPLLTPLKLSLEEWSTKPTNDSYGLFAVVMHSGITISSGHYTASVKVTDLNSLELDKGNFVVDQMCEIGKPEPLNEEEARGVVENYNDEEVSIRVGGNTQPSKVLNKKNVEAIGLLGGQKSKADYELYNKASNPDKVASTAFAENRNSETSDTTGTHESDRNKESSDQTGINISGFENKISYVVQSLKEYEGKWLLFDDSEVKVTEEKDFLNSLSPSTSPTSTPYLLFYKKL
# Summary of the method: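 USP1/UAF1 complex (1nM) preincubated with compound 15 min at room temperature, then Ub-Rho substrate (150nM final) added. Fluorescence read kinetically at 480/540 nm, 6 reads every 60 seconds. Buffer: 50mM HEPES pH 7.8, 0.5mM EDTA, 0.1 mg/ml BSA, 1mM TCEP, 0.01% Tween-20.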
# [8] = Primary qHTS for small molecule stabilizers of the endoplasmic reticulum resident proteome: Secreted ER Calcium Modulated Protein (SERCaMP) assay (AID 1508630); further: on the % scale 0 is the no-effect control and ±100 the full control effect
# Summary of the method: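 The SH-SY5Y reporter protocol was run at 3 concentrations up to 38.3 uM (primary) or 11 concentrations (follow-up): 16 h compound, 100 nM thapsigargin for 4 h, then extracellular luciferase luminescence.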
# [9] = target: Lysosomal acid glucosylceramidase (Homo sapiens) (UniProt P04062); experiment: Glucocerebrosidase-p2 (AID 348; in the data active means potency below about 10 µM; further: potency means the concentration at half of the fitted maximal effect); conditions: purified GBA, blue fluorogenic substrate, 40 min
# Lysosomal acid glucosylceramidase (Homo sapiens), sequence (P04062 whole entry, looked up): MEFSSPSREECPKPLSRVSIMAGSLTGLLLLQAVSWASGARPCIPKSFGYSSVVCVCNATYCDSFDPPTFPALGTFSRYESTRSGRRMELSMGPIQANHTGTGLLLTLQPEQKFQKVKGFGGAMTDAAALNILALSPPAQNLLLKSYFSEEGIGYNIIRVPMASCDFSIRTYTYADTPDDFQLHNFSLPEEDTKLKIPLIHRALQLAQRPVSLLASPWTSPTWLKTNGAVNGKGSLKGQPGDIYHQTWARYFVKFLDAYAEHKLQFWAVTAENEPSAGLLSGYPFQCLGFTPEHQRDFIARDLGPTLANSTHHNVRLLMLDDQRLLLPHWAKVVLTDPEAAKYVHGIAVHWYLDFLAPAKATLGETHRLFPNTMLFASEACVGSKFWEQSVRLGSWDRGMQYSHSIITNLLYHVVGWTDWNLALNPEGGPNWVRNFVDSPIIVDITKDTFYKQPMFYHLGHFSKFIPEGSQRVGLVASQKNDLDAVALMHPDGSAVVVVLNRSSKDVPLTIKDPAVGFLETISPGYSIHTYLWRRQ
# Summary of the method: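 Normal human glucocerebrosidase (0.2 nM) with blue fluorogenic substrate (80 uM final) in citrate/phosphate pH 5.9 with 10mM sodium taurocholate, 0.01% tween-20; 40 min RT, NaOH/glycine stop; fluorescence Ex 365/Em 440; AC50 from a titration from 0.6 nM upwards.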
# [10] = qHTS Assay for Identification of Small Molecule Agonists for Hypoxia Response Element Signaling Pathway (AID 914; active means well fitted activation curve with a large enough effect in the signal ratio, with a control signal flat, not every such curve was filed as active; the % refers to the signal ratio; further: potency means the concentration at half of the fitted maximal effect); conditions: ME-180 HRE-bla reporter, beta-lactamase ratio, CoCl2, 17 h; activation: stronger effect = higher value
# Summary of the method: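 In Opti-MEM containing 0.5% dialyzed FBS and 10 mM HEPES, ME-180 HRE-bla cells received a compound titration and EC50 CoCl2. They were incubated 17 hours, then CCF4-loaded 2.5 hours at room temperature before ratio reading.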
# [11] = AP1 Signaling Pathway (AID 357; active means well fitted curve in either direction with a large enough effect, not every such curve was filed as active); conditions: ME-180 (cervical carcinoma) AP-1-bla reporter, EGF-induced, beta-lactamase ratio, 5 h; at 7.69 µM (top of the series) unless noted
# Summary of the method: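 In this screen, ME-180 cells in Opti-MEM with 0.5% dialyzed FBS received EC50 EGF and compound titrations for 5 h. AP-1 reporter beta-lactamase was detected via CCF4 ratio, giving AC50 for positive and negative modulators.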
# [12] = target: Cytochrome P450 1A2 (Homo sapiens) (UniProt P05177); experiment: p450-cyp1a2 (AID 410; calls by dose curve; further: potency means the concentration at half of the fitted maximal effect;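 on activity change, negative = inhibition: -100% = full effect of reference inhibitor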)
# Cytochrome P450 1A2 (Homo sapiens), sequence (P05177 whole entry, looked up): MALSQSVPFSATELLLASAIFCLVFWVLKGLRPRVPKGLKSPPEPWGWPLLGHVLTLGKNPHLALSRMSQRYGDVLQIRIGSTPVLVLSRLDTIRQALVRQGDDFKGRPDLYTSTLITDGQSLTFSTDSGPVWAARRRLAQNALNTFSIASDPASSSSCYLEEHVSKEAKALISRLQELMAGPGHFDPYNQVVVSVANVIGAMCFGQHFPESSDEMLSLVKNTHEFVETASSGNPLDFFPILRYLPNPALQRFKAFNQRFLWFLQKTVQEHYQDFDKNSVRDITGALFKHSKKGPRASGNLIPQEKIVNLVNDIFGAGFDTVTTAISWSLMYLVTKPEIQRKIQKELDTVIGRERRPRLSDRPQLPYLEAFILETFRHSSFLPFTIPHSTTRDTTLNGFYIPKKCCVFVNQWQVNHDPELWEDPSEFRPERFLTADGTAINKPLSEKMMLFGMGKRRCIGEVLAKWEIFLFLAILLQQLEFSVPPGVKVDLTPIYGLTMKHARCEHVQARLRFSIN
# Summary of the method: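 20nM CYP1A2, 100uM Luciferin-ME (=Km), 100mM KPO4; cpd 10 min RT; +NADPH regen, 60 min RT; stop/detect 20 min; luminescence. Normalized to furafylline 57 uM = full inhibition.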
# [13] = target: 3',5'-cyclic-AMP phosphodiesterase 4B (Homo sapiens) (UniProt Q07343); experiment: qHTS Assay for Inhibitors of PDE-IV (AID 607; active means well fitted activation curve with a large enough effect in the main read-out, with a control signal flat, not every such curve was filed as active; further: % of control where 0% means no effect)
# 3',5'-cyclic-AMP phosphodiesterase 4B (Homo sapiens), sequence (Q07343 whole entry, looked up): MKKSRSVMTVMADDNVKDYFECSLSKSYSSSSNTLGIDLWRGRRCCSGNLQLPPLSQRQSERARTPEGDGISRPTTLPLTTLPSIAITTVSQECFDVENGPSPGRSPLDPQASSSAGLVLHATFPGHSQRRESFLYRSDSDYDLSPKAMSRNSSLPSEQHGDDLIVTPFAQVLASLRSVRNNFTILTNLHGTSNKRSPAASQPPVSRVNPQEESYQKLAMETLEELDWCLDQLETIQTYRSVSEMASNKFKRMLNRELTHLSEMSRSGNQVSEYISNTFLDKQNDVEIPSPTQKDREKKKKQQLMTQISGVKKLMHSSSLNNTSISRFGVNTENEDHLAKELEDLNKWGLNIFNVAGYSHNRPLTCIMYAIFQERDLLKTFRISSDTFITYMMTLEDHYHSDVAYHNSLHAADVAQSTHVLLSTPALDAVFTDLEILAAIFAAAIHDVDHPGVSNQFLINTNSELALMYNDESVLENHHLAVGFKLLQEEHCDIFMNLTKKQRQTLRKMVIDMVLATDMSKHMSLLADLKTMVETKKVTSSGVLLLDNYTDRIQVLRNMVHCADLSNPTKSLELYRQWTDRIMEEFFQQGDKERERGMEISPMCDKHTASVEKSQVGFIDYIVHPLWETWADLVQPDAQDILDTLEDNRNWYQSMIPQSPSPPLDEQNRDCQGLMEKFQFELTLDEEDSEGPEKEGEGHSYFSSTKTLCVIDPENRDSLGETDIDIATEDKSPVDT
# Summary of the method: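 Live HEK293 cells with a modified cyclic nucleotide-gated (CNG) channel report intracellular cAMP via membrane-potential dye fluorescence (ex 535/em 590 nm). Endogenous PDE-IV was targeted. Compounds were tested at up to 22.9 uM final; RO 20-1724 100 uM served as control.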
# [14] = target: Cytochrome P450 3A4 (Homo sapiens) (UniProt P08684); experiment: qHTS Assay for Activators of Cytochrome P450 3A4 (AID 885); further: nearly all actives have a fitted effect of over 65% in size
# Cytochrome P450 3A4 (Homo sapiens), sequence (P08684 whole entry, looked up): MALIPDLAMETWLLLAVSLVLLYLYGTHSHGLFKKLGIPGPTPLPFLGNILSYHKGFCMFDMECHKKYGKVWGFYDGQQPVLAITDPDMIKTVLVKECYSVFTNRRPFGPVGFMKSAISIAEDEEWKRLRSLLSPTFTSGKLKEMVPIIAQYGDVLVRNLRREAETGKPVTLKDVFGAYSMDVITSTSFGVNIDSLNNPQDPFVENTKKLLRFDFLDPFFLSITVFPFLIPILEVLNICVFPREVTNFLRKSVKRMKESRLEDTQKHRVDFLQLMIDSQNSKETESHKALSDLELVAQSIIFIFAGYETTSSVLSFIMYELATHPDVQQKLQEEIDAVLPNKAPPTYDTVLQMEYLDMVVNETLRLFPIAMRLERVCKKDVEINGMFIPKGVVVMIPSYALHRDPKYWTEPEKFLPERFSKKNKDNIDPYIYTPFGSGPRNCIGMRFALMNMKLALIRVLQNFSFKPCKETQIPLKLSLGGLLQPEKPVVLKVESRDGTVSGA
# Summary of the method: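 Using 20nM recombinant human CYP3A4 in potassium phosphate (200mM), substrate Luciferin-PPXE at 25uM, luminescent luciferin detection followed a 60-min RT NADPH reaction; data scaled to 57 uM ketoconazole.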
# [15] = Confirmation and Secondary Assay for Modulators of Hemoglobin Beta Chain Splicing at IVS2 654 locus (AID 910);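 further: per-well total GFP intensity by laser scanning cytometry after 2-day treatment; % of control where 0% means no effect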
# Summary of the method: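 HeLa cells stably carrying EGFP interrupted by mutant beta-globin IVS2-654 intron (CMV-driven) were treated with compound for 2 days at 37C; corrected splicing was scored as total peak GFP intensity per well (488 nm excitation, 500-520 nm emission).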
# [16] = Confirmation and Secondary Assay for Modulators of Hemoglobin Beta Chain Splicing at IVS2 705 locus (AID 930);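 further: HeLa cells stably expressing the EGFP-705 splicing reporter; GFP fluorescence per well restored by corrected splicing of the IVS2-705 intron in EGFP; % of control where 0% means no effect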
# Summary of the method: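 Per-well GFP, captured at 1 x 8 µm resolution with 488 nm excitation, served as the read-out for HeLa EGFP-705 cells incubated 2 days with test compound versus DMSO.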
# [17] = target: Cytochrome P450 2C19 (Homo sapiens) (UniProt P33261); experiment: qHTS Assay for Inhibitors and Substrates of Cytochrome P450 2C19 (AID 899); further: potency means the concentration at half of the fitted maximal effect; nearly all actives have a fitted effect of over 60% in size
# Cytochrome P450 2C19 (Homo sapiens), sequence (P33261 whole entry, looked up): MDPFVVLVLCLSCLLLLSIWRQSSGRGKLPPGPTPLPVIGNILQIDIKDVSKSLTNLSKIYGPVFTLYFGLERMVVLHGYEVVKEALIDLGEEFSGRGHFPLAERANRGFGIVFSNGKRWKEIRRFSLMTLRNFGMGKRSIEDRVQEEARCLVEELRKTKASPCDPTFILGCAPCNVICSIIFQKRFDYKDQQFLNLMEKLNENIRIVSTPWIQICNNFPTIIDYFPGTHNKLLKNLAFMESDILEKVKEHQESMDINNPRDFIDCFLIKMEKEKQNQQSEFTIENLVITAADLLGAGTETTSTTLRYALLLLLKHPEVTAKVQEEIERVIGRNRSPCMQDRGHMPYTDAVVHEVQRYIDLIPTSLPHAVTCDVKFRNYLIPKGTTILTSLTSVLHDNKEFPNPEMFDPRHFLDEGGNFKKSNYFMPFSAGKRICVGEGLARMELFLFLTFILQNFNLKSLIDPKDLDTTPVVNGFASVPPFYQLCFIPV
# Summary of the method: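 NADPH-dependent conversion of Luciferin-H EGE (10uM, at KM) by 5nM enzyme in 50mM KPO4, 60 min at 37C following 10 min compound preincubation. Stopped with luciferin detection buffer; luminescence read after 20 min.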
Compound,"activity change, negative = inhibition [1] [%]","activity, negative = inhibition [2] [%]",Potency [3] [µM],Potency [4] [µM],Potency [5],Potency [6],Potency [7],outcome [8],Potency [9] [µM],Potency [10],"activity change, negative = inhibition [11] [%]",Potency [12],Potency [13],Potency [14],Potency [15],outcome [16],Potency [17]
CN(C)C(=O)c1ccc(-c2ccc3ncnc(N(C)Cc4ccco4)c3c2)cc1,8.43,-9.98,> 46,> 46,inactive,7.08 µM (active),inactive,inactive,,,,,,,,,
CCNc1ncc2nc(-c3ccc(Cl)cc3)c(=O)n(Cc3cccs3)c2n1,,,> 9.22,> 46,inactive,inactive,inactive,inactive,> 11.4,126 nM (active),,,,,,,
CN(C)C(=O)c1ccc(-c2nccc(NCc3cccnc3)n2)cc1,3.73,2.62,> 46,> 46,inactive,,inactive,inactive,> 11.4,,-3.36,15.8 µM (active),inactive,inactive,inactive,inactive,
CN(C)C(=O)c1ccc(-c2cncnc2Nc2ccc(F)cc2)cc1,5.12,9.71,> 46,> 46,inactive,inactive,inactive,inactive,,,-12.8,,,,,,
COc1ccc2[nH]cc(CCNc3cc(-c4ccccc4CN(C)C)ncn3)c2c1,-12.7,6.88,> 46,> 46,inactive,inactive,inactive,inactive,,,14.9,,inactive,,,,
FC(F)(F)c1ccccc1-c1cc(NCc2cccs2)ncn1,-14.8,5.97,> 46,> 46,inactive,inactive,inactive,inactive,,,-3.47,3.98 µM (active),inactive,,,,794 nM (active)
NC[C@@H]1O[C@H](O[C@H]2[C@H](O)[C@H](O[C@H]3[C@@H](O)[C@H](N)C[C@H](N)[C@H]3O[C@H]3O[C@H](CN)[C@H](O)[C@H](O)[C@H]3N)O[C@@H]2CO)[C@@H](N)[C@@H](O)[C@@H]1O,,,,,,,,inactive,,,,,,,,,
CN(C)C(=O)c1ccc(-c2cncnc2NCCN2CCOCC2)cc1,-6.2,0.853,> 46,> 46,inactive,,inactive,inactive,> 11.4,,-0.958,inactive,inactive,inactive,inactive,inactive,
